This is a sample that favours compounds with a hit; in the whole collection about 5.2% have one here.
A3G deaminase: APOBEC3G DNA deaminase inhibitors, primary screen, biochemical, fluorescence, single-stranded DNA substrate, uHTS | inhibition, % at 20 µM | recombinant A3G, ssDNA deamination FAM/TAMRA fluorescence | AID 493012, 2011 | 330,000 tested, 0.28% active | DNA dC->dU-editing enzyme APOBEC-3G (Homo sapiens), Q9HC16;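 active = inhibition of at least 40% at 20 µM, with no more than 30% in the related APOBEC3A deaminase screen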
CendR NRP1 mod: modulators of CendR peptide binding to NRP-1, primary screen, biochemical, fluorescence polarization, uHTS. Neuropilin-1 (Homo sapiens), O14786. FAM-RPARPAR peptide binding to NRP-1. inhibition, % at 25 µM. 360,000 tested, 0.85% active. AID 602438, 2012;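 active = inhibition or corrected inhibition above about 18%, plus a signal ratio from 0.5 to 1.5, limit read from the data, passing the limit was not always enough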
PfM18AAP inh: PfM18AAP inhibitors, malaria aminopeptidase, primary screen, biochemical, QFRET, recombinant enzyme; inhibition, % at 7.35 µM; M18 aspartyl aminopeptidase (Plasmodium falciparum 3D7); 290,000 tested, 1.2% active; H-Glu-NHMec fluorogenic cleavage;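 active = inhibition above the campaign mean inhibition over all tested compounds plus 3 SD, cut at about 28% in these data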
ALR H2O2 inh: inhibitors of human ALR sulfhydryl oxidase, primary screen, biochemical, H2O2 detection, HRP-luminol luminescence, single point; FAD-linked sulfhydryl oxidase ALR (Homo sapiens), P55789; purified ALR, DTT oxidation; inhibition, % (test concentration not listed); 290,000 tested, 3.8% active; AID 485317, 2010;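 active = mean replicate inhibition above about 79%, with every replicate also reaching it, limit read from the data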
Target sequence (P55789 whole entry, looked up): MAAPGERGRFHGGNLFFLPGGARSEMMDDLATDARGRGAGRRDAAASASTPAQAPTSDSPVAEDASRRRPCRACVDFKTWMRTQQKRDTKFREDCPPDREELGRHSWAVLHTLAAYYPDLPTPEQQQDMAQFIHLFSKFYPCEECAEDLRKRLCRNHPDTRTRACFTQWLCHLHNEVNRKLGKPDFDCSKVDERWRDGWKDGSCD
Yeast superoxide: reduction of superoxide in aged yeast, primary screen, HTS | S. cerevisiae aged cells, superoxide DHE fluorescence; hits give low values | superoxide response (% of plate mean), % at 10 µM | 330,000 tested, 0.18% active;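 active = superoxide response under a set limit, about three screen SD below normal, cut at about 65% in these data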;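 note: yeast aged for seven days with compound at 30 °C before DHE staining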
A3A deaminase: APOBEC3A ssDNA deaminase inhibitors, primary screen, selectivity assay for APOBEC3G inhibitor project, biochemical, FAM/TAMRA oligo cleavage fluorescence; inhibition, % at 20 µM; AID 493011, 2011; 330,000 tested, 0.41% active; recombinant A3A, FAM/TAMRA ssDNA deamination fluorescence; DNA dC->dU-editing enzyme APOBEC-3A (Homo sapiens), P31941;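 active = at least 40% inhibition at 20 µM here, with at most 30% in a related deaminase screen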
Target sequence (P31941 whole entry, looked up): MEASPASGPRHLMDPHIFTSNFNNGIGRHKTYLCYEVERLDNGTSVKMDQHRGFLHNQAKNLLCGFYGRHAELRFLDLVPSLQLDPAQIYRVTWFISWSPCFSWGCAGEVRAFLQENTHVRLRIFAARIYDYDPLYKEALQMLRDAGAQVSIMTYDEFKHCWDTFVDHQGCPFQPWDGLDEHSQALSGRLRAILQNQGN
CR mimetic CP: superoxide lowering in aged yeast cells, confirmation, cherry picked compounds; shares compounds with Yeast superoxide; S. cerevisiae aging, superoxide DHE fluorescence; hits give low values; superoxide response (% of plate), % at 10 µM; 850 tested, 1% active; AID 434994, 2010;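 active = superoxide signal below 65% of the plate average of sample wells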;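 note: cells aged with compound for 7 days at 30 degrees C before staining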
DHE fluor count: DHE quenching or ROS scavenging interference in aged yeast, artefact control for yeast caloric restriction mimetic project, S. cerevisiae BY4741, flow cytometry | shares compounds with Yeast superoxide | fluorescence response, % at 10 µM | 850 tested, under 10 active | DHE fluorescence; hits give low values;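 active = fluorescence response below 15%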;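 note: lower means stronger quenching of DHE signal or ROS scavenging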
Each line names hits and unclear results; the compound was inactive in the other large screens (follow-up assays come after a bar, where shown).

COc1ccccc1OCCNC(=O)c1ccc(Br)cc1	Yeast superoxide 58 | CR mimetic CP inactive | DHE fluor count inactive
OCCN(CCO)c1ccc(C(c2ccc(Cl)cc2)c2ccc(N(CCO)CCO)cc2Cl)c(Cl)c1	Yeast superoxide 62 | CR mimetic CP inactive | DHE fluor count inactive
CCOC(=O)c1[nH]c(CN2CCN(c3ccc(OC)cc3)CC2)c(C(=O)OCC)c1C	none
CCCCOc1ccc(-c2cn3ccccc3n2)cc1[N+](=O)[O-]	none
O=S(=O)(Nc1ccc2cn[nH]c2c1)c1ccc(C(F)(F)F)cc1	none (no result: PfM18AAP inh, ALR H2O2 inh)
NC(=O)CCn1c2ccccc2c2ccccc21	none | CR mimetic CP inactive | DHE fluor count inactive
COc1cccc(NC(C(=O)Nc2cccc(C(C)=O)c2)c2ccccc2)c1 (stereo not given)	Yeast superoxide 60 | CR mimetic CP inactive | DHE fluor count inactive
Cc1ccc(C(=O)CNc2cc(C)ccc2C)cc1	none
CCCn1nnnc1NCc1ccccc1F	none (no result: ALR H2O2 inh)
N#C/C(=N\Nc1cccc(C(F)(F)F)c1)C(=O)c1ccsc1	Yeast superoxide 64 | CR mimetic CP inactive | DHE fluor count inactive
CCSc1nc2sc3c(c2c(=O)[nH]1)CCCC3	none
Cc1cccc(C(=O)NCC(=O)NC2CCN(Cc3ccccc3)CC2)c1	none
CCN(c1ccccc1)S(=O)(=O)c1ccc(C(=O)Nc2nnc(C3CC3)o2)cc1	none | CR mimetic CP inactive | DHE fluor count inactive
O=C(Nc1nnc(C2=COCCO2)o1)c1ccc(S(=O)(=O)N2CCCC2)cc1	none
COc1ccc(NC(C)=O)cc1NC(=O)CSc1nnc(-c2ccc(F)cc2)n1N	none | CR mimetic CP inactive | DHE fluor count inactive
O=C(NC(Cc1ccccc1)C(=O)O)/C(=C/c1ccccc1)NC(=O)c1ccccc1 (stereo not given)	Yeast superoxide 65 | CR mimetic CP inactive | DHE fluor count inactive
CCC1SC2=NC(C)=C(C(=O)OC)C(c3ccc(C)cc3)N2C1=O (stereo not given)	none
CC(=O)N1CCc2cc(C(=O)CN3CCN(c4ccccc4F)CC3)ccc21	none
Cc1c(NS(=O)(=O)c2ccccc2)cc(Cl)c(O)c1C	ALR H2O2 inh 99.2 | CR mimetic CP inactive | DHE fluor count inactive
CCSc1ncc(Cl)c(C(=O)Nc2ccccc2Cl)n1	none | CR mimetic CP inactive | DHE fluor count inactive
CCOC(=O)NC(=O)/C(C#N)=N/Nc1ccc(F)cc1	none | CR mimetic CP inactive | DHE fluor count inactive
O=c1[nH]c2ccccc2cc1CN(Cc1cccnc1)S(=O)(=O)c1ccc(Cl)cc1	Yeast superoxide 65 | CR mimetic CP inactive | DHE fluor count inactive
Cc1cc(Cl)ccc1OCCCC(=O)Nc1cc(S(=O)(=O)N2CCOCC2)ccc1N1CCOCC1	none (no result: A3G deaminase, PfM18AAP inh, ALR H2O2 inh, Yeast superoxide, A3A deaminase)
Cc1ccc(CCNC(=O)C2CCN(S(=O)(=O)c3ccc4c(c3)CCC(=O)N4)CC2)cc1	none
OCCOCCOCCn1c2ccccc2c2ccccc21	none | CR mimetic CP inactive | DHE fluor count inactive
Fc1ccccc1COc1ccc(C(=S)N2CCCC2)cc1	Yeast superoxide 65 (no result: ALR H2O2 inh) | CR mimetic CP inactive | DHE fluor count inactive
CCOc1ccccc1NC(=O)NCc1ccc(F)cc1	Yeast superoxide 65 | CR mimetic CP inactive | DHE fluor count inactive
O=C(/C=C/c1ccccc1)NNc1ccc(Cl)cc1	none
CN1CCN(C(=O)/C(=C/c2ccccc2F)NC(=O)c2ccccc2)CC1	none (no result: ALR H2O2 inh)
NNC(=O)Cn1c2ccccc2c2ccccc21	none | CR mimetic CP inactive | DHE fluor count inactive
Cc1[nH]c2ccccc2c1N=Nc1ccccc1F	ALR H2O2 inh 98.7, Yeast superoxide 64.7 | CR mimetic CP inactive | DHE fluor count inactive
CCNc1nc(NC(C)C)nc(SCCOc2ccc(C)cc2)n1	none
Cc1ccc(NC(=O)C2SC(=Nc3ccccc3)C(C(=O)Nc3ccc(Cl)cc3)=C2N)cc1 (stereo not given)	none (no result: A3G deaminase, ALR H2O2 inh, Yeast superoxide, A3A deaminase)
COc1cccc(Cn2nnc(C(=O)NCc3ccc4c(c3)OCO4)c2N)c1	Yeast superoxide 64 | CR mimetic CP inactive | DHE fluor count inactive
CN(C)CCNc1ncnc2c1cnn2-c1ccc(Cl)cc1	none (no result: ALR H2O2 inh) | CR mimetic CP inactive | DHE fluor count inactive
S=C(NNc1ccnc2cc(Cl)ccc12)Nc1ccc(Cl)cc1Cl	none
CCCCCOC(=O)CSc1nnc(-c2cc(OC)c(OC)c(OC)c2)o1	none | CR mimetic CP inactive | DHE fluor count inactive
CCOC(=O)c1cnc2cc(-c3ccc(Br)cc3)nn2c1C	none | CR mimetic CP inactive | DHE fluor count inactive
Cc1ccc(CNC(=O)N2CCN(c3ccc(C)cc3)CC2)cc1	none
O=C1CCC([N+](=O)[O-])C(c2ccc(F)c(Br)c2)N1 (stereo not given)	none
O=C(Nc1ccc(F)cc1)C(=O)c1c(O)[nH]c2ccc([N+](=O)[O-])cc12	Yeast superoxide 64 | CR mimetic CP inactive | DHE fluor count inactive
O=C(NCCC1=CCCCC1)c1c(O)nc2ccccn2c1=O	Yeast superoxide 64 | CR mimetic CP inactive | DHE fluor count inactive
c1ccc(CNc2nc(NCc3ccccc3)c3sccc3n2)cc1	none (no result: A3G deaminase, PfM18AAP inh, ALR H2O2 inh, Yeast superoxide, A3A deaminase)
Cc1cccc(C(=O)NCCN2CCN(c3ccccc3)CC2)c1	none (no result: ALR H2O2 inh)
O=C(COC(=O)c1cccnc1Cl)NC1CCCCC1	none (no result: PfM18AAP inh)
CSc1ccc(C(=O)C2CCCN(C(=O)c3ccc4c(c3)no[n+]4[O-])C2)cc1 (stereo not given)	none
COc1ccc(CNCCS(=O)(=O)NC2CCCCC2)cc1	none (no result: A3G deaminase, PfM18AAP inh, ALR H2O2 inh, Yeast superoxide, A3A deaminase)
CCOC(=O)N1CCN(Cc2nc(-c3cccc(C)c3)no2)CC1	Yeast superoxide 64.0 | CR mimetic CP inactive | DHE fluor count inactive
Cc1ccc(C(CC(=O)c2ccco2)SCCO)cc1 (stereo not given)	none

Assay outcomes deposited in PubChem BioAssay by several laboratories.
